HP1b binding inh = blocks HP1-beta chromodomain binding to methylated histone tails | AID 540317 | AlphaScreen HP1-beta / biotin-H3K9me3 peptide binding | hit rate 0.56% among 390,000 | Potency, µM (highest dose often 114 µM), hits mostly inhibitors | P83916; also: nearly all actives have a fitted effect of over 70% in size
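HP1-beta protein (50 nM final) preincubated 30 min at room temperature with biotinylated H3(1-18)K9me3 peptide (50 nM) in PBS pH 7.4, 0.01% Tween-20, then compound added for 30 min. AlphaScreen streptavidin donor/nickel chelate acceptor beads (10 ug/mL final), 30 min dark, luminescence read.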
Six1-Eya2 inh = Six1/Eya2 interaction inhibition; AlphaScreen GST-Six1/His-Eya2 binding, biochemical; hits give low values; hit rate 0.56% among 360,000; activity change, % (test concentration not listed); Q15475+O00167; AID 651725; in the data active = activity change below about -65%; inconclusive = mostly about -30% to -63%
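AlphaScreen luminescence read after one hour at 37 °C in darkness. Pin-transferred compounds met GST-Six1 and His-Eya2 protein (5X stock 250 nM/500 nM) plus glutathione donor and Ni-chelate acceptor beads (5X, 50 ug/mL).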
JMJD2A Tudor = JMJD2A Tudor domain (human) inhibition; O75164; AlphaScreen JMJD2A-Tudor / H3K4me3 peptide binding; Potency, µM (highest dose often 114 µM), usual class: inhibitors; hit rate 4.4% among 390,000; AID 504339; also: nearly all actives have a fitted effect of over 50% in size
CtBP-E1A inh = inhibitors of CtBP/E1A interaction | AlphaScreen GST-E1A/His-CtBP binding, 1536-well; hits give low values | activity change, % (no concentration beside the values) | hit rate 0.49% among 340,000 | AID 651724; in the data active = activity change below about -65%; inconclusive = mostly about -30% to -63%
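AlphaScreen with 125 nM GST-E1A and 125 nM His-CtBP (5X stocks) in Tris pH 8.0, 300 mM NaCl, BSA, Tween 20, TCEP. Compounds preincubated 2 h at 37 deg C, then glutathione donor/nickel acceptor beads added for 1 h at 37 deg C in dark.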
BAZ2B inh = inhibitors of human BAZ2B bromodomain. hit rate 4.4% among 360,000. AlphaScreen BAZ2B-H3K14Ac peptide displacement. Potency, µM (series often up to 114 µM), usual class: inhibitors. AID 504333. Q9UIF8; also: nearly all actives have a fitted effect of over 60% in size
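BAZ2B (50 nM) with biotin-H3(5-23)K14Ac peptide (50 nM) in PBS pH 7.4, 0.01% Tween-20, preformed 30 min, then compound 30 min at room temperature; top concentration 110uM. AlphaScreen streptavidin donor/nickel chelate acceptor beads (10 ug/mL final), 20 min dark, signal read.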
G9a block = inhibitors of human histone lysine methyltransferase G9a. Potency, µM (series often up to 102 µM), actives largely listed as inhibitors. hit rate 8.8% among 350,000. Q96KQ7. G9a H3K9 monomethylation, AlphaScreen, 2 h. AID 504332; also: nearly all actives have a fitted effect of over 75% in size
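AlphaScreen detection with an anti-monomethyl H3K9 antibody quantified product after a 2 h room-temperature reaction containing 500 nM biotinylated H3K9 peptide, 20 µM SAM and 20 nM enzyme, which had been preincubated 15 min with compound.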
A number is an active result; – = inactive; ? = inconclusive; · = not tested or not shown; [ ] = another dose, or the depositor's remark. A selection: hits, their analogues and other compounds. The true share with any hit is near 10%. Unless noted, calls follow the shape of the dose curve; as a rule, active = well fitted inhibition curve with a large enough effect; inconclusive = small, poorly fitted or top-dose-only effect; inactive = no such curve, though single readings can be large or run the other way.

SMILES	HP1b binding inh	Six1-Eya2 inh	JMJD2A Tudor	CtBP-E1A inh	BAZ2B inh	G9a block
O=C(Nc1cc(Cl)cc(Cl)c1)c1coc(=O)c(Br)c1	–	–	–	–	56µM	50µM
Cc1noc2ncnc(Oc3ccc(Cl)cc3Cl)c12	–	–	56µM	–	–	–
COc1ccc(CCN(C)Cc2cccc3ccccc23)cc1OC	–	–	–	–	–	–[0.501 µM]
COc1ccc(CCNC(=O)C2CC(c3cc(C(F)(F)F)cc(C(F)(F)F)c3)=NO2)cc1 (stereo not given)	–	–	–	–	?	?
COc1ccc(O)cc1CN1CCN(c2ncc(Cc3ccccc3)cn2)CC1	·	–	·	–	·	·
CN(C(=O)CSc1nc2ccccc2n1CC(=O)NCc1ccc(F)cc1)c1ccc(F)cc1	–	·	–	·	–	–
Cc1cccc(Nc2nc(N)c([N+](=O)[O-])c(N3CCN(C)CC3)n2)c1	–	–	–	–	–	?
COCCOCC(O)CN1CCN(c2ccccc2)CC1 (stereo not given)	–	–	13µM	–	50µM	?
Cc1ccsc1C1NC(=O)c2c(sc3c2CCN(C)C3)N1 (stereo not given)	?	–	?	–	–	40µM
CCN(CC)c1ccc(NC(=O)c2ccco2)c(C)c1	–	–	–	–	–	?
CC(C)C(=O)Nc1ccc2c(c1)Cc1cc(NC(=O)C(C)C)ccc1-2	–	–	–	–	–	–
O=C(CN(c1cccc(Br)c1)S(=O)(=O)c1ccccc1)N/N=C/c1cc([N+](=O)[O-])ccc1O	–	–	50.1µM	?	·	·
CCN(CC)c1ccc(NC(=O)c2ccccn2)cc1S(=O)(=O)Nc1ccccc1OC	?	?	56µM	–	?	2.5µM
O=C(Nc1sc2c(c1C(=O)NCc1ccccc1)CCCC2)c1cc(=O)c2cc(Cl)ccc2o1	–	·	–	·	–	–
S=c1[nH]c2ccc(Cc3ccc4[nH]c(=S)[nH]c4c3)cc2[nH]1	–	–	–	–	–	0.28µM
COc1cc(CN2CC(=O)N(c3cc(Cl)ccc3C)C2=S)cc(OC)c1OC	–	–	?	·	–	?
Cc1nn(-c2cccc(Cl)c2)c2c1C(c1ccncc1)C(C#N)=C(N)O2 (stereo not given)	?	?	79µM	?	40µM	?
CCCC1=C(C(=O)OCC)C(c2ccc(F)cc2)n2ncnc2N1 (stereo not given)	–	–	–	–	–	?
O=C(Nc1ccccc1)C1CCN(c2nccs2)CC1	–	–	–	–	–	50µM
Cc1ccccc1OCCNCC(C)O (stereo not given)	?	–	2.8µM	–	56µM	14µM
Oc1cc2c(c(Cl)c1O)CCNCC2c1ccccc1 (stereo not given)	–	–	45µM	–	·	11µM
O=C1CCCN1CCC1CCN(C2CC(=O)N(Cc3ccc(N4CCCC4=O)cc3)C2=O)CC1 (stereo not given)	–	–	–	–	–	?
CCOC(=O)CC(=O)Nc1ccc(Br)cc1C(=O)O	–	–	56µM	–	–	?
C[C@H]1CNC(=O)c2c(C(=O)N3CCN(C(=O)OC(C)(C)C)CC3)ncn21	·	–	·	–	·	·
COc1ccc(C)cc1NC(=O)CSc1nnc2ccc(-c3cccnc3)nn12	–	–	–	–	–	–
SMILES	HP1b binding inh	Six1-Eya2 inh	JMJD2A Tudor	CtBP-E1A inh	BAZ2B inh	G9a block
O=C1CNC(=S)N1CCc1ccc(O)c(O)c1	–	–	?	–	–	10µM
COC(=O)c1sc(-c2ccc(Cl)cc2)cc1NC(=O)c1ccccc1C(=O)O	–	–	–	–	?	·
C[C@@H](NC(=O)[C@@H]1Cc2ccccc2CN1)C(=O)NCC1CCCO1 (stereo not given in full)	–	–	–	·	–	50.1µM
CC1(C)CC(=O)C2=C(C1)NC1=C(C(=O)c3ccccc31)C2c1ccccc1 (stereo not given)	50µM	?	40µM	–	32µM	20µM
CN(Cc1nccn1C)C(=O)CC1C(=O)NCCN1Cc1ccc(F)cc1Cl (stereo not given)	–	–	?	–	–	40µM
Cc1ccc(OCC(=O)Nc2cc(S(=O)(=O)N3CCCCC3)ccc2N2CCN(C)CC2)c(C)c1	–	?	?	–	?	45µM
CCOC(=O)[C@H]1[C@H]2COc3ccccc3[C@@H]2N2C(=O)CN(CC3CCCO3)C(=O)[C@@]12C (stereo not given in full)	–	–	–	–	·	·
COc1ccc(NC(=O)C2CCN(S(=O)(=O)c3ccc(Cl)c(C(F)(F)F)c3)CC2)cn1	·	–	·	–	·	·
O=C(N/N=C\c1ccc(F)cc1)c1csnn1	–	–	–	–	–	1.6µM
Nc1nc(-c2cccs2)c(CC(=O)O)s1	–	–	–	–	–	40µM
COc1cccc(C2=CC(c3ccccc3)n3ncnc3N2)c1 (stereo not given)	·	·	·	·	56µM	?
COc1ccc(C2Nc3ccccc3C(=O)N2c2cccc3ccccc23)cc1COc1c(C)cccc1C (stereo not given)	–	·	–	·	·	·
CC(=O)c1sc(-c2ccccn2)nc1C	·	·	·	·	–	35.5µM
Cc1nn(-c2cccc(Cl)c2)c2c1C(c1cccnc1)C(C#N)=C(N)O2 (stereo not given)	–	–	?	–	50µM	45µM
CC(=O)C1=C(O)C=C(c2ccco2)CC1c1ccco1 (stereo not given)	–	–	–	–	56µM	?

High-throughput results as filed in PubChem BioAssay.
